# An excerpt weighted towards active compounds, which were near 18% of everything screened.
# IL-1B inflam inh: inflammasome signaling inhibition, IL-1 beta readout; THP-1 LPS/ATP IL-1B secretion, AlphaLISA, 16 h; stronger effect = lower value; activity change, % at 57.5 µM; 360,000 tested, 4.7% active; AID 743279; in the data active = activity change below about -50%; inconclusive = mostly about -30% to -49%
#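 Secreted IL-1B measured by AlphaLISA bead assay after 16 h compound exposure of THP-1 cells; compounds (final up to 57.5 uM) added 1 h before LPS (250 ng/mL) and ATP (1.25 mM) stimulation; lower signal means less secretion.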
# TDP1 cell noCPT: qHTS for Inhibitors of human tyrosyl-DNA phosphodiesterase 1 (TDP1): qHTS in cells in absence of CPT; DT40 Tdp1-/- hTDP1 cells, no CPT, ATP luminescence, 48 h; Potency, µM (titrated, usually from 46.2 µM), for inactives: at the top dose activity change, negative = growth inhibition, actives largely listed as inhibitors; 420,000 tested, 15% active; note: potency is the fitted concentration of half-maximal effect; nearly all actives have a fitted effect of over 55% in size
#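 Cells were dispensed at 400 per well, compounds added by pin tool, plates incubated ≥48 hr at 37 °C, then CellTiter-Glo added for 30 min at room temperature before luminescence reading. Line: DT40 Tdp1-/- complemented with hTDP1; camptothecin omitted.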
# VP16 counter: inhibits Gal4-VP16 luciferase reporter, ROR gamma counter-screen; 310,000 tested, 3.5% active; Potency, µM (series often up to 53.6 µM), without a hit: at the highest dose activity, negative = inhibition, most hits filed as inhibitors; AID 2546; Drosophila S2 Gal4-VP16 UAS-luciferase, luminescence, 20 h;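 note: Gal4-VP16 expression switched on by copper sulfate through the metallothionein promoter; potency is the fitted concentration of half-maximal effect; nearly all actives have a fitted effect of over 50% in size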
# DT40 TDP1 CPT: DT40-hTDP1 cell growth loss with CPT. Potency, µM (series often up to 46.2 µM), without a hit: top-dose activity change, negative = growth inhibition, usual class: inhibitors. 420,000 tested, 12% active. chicken DT40 Tdp1-/-;hTDP1 cells + 20 nM CPT, ATP luminescence, 48 h; note: potency is the fitted concentration of half-maximal effect; nearly all actives have a fitted effect of over 55% in size
#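 Chicken DT40 Tdp1-/- cells stably complemented with human TDP1 were seeded at 400 cells/well in medium containing 20 nM camptothecin, exposed to pin-transferred compounds, and grown at 37 °C for at least 48 hr. Viability was read as ATP luminescence.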
# RORg inh: blocks mouse ROR gamma transcriptional activity | P51450 | Drosophila S2 Gal4-RORgamma UAS-luciferase reporter, 20 h | Potency, µM (highest dose often 53.6 µM), for the others: top-dose activity change, negative = inhibition, most hits filed as inhibitors | 310,000 tested, 5.4% active; note: potency is the fitted concentration of half-maximal effect; nearly all actives have a fitted effect of over 60% in size
# Target sequence (P51450 whole entry, looked up, the tested form may be a part): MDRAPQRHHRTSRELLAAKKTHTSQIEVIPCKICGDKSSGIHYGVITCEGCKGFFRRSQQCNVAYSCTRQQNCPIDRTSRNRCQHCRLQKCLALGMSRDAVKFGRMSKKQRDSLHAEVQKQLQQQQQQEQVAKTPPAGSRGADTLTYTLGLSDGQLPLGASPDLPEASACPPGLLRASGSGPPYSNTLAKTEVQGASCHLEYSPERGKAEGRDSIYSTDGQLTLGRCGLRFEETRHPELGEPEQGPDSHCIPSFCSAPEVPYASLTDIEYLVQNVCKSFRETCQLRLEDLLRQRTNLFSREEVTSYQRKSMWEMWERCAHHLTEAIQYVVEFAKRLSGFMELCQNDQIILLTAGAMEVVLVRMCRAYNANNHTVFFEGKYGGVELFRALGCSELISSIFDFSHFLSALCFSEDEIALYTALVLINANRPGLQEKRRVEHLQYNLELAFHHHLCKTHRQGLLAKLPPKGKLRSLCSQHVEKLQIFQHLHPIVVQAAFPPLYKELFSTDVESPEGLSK
#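 A Gal4/UAS one-hybrid system in insect cells: metallothionein-promoter Gal4–ROR gamma fusion plus Photinus luciferase reporter. Copper sulfate 700 uM final, 20 hr ambient incubation, luminescent detection after 10 min with reagent.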
# LDHA inh: inhibitors of human lactate dehydrogenase A. P00338. purified LDHA, NADH/diaphorase-resazurin fluorescence; stronger effect = lower value. activity change, % (values are at about 110 or 230 µM). 480,000 tested, 0.15% active. AID 1347041; in the data active = activity change below about -30%; inconclusive = mostly about -25% to -30%;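 note: plate controls were DMSO wells for no effect and wells without enzyme for full effect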
#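 Human LDH5 (2 nM) was incubated with 0.06 mM NADH and 0.2 mM pyruvate for 5 min at room temperature in Tris pH 7.4. Remaining NADH was coupled through diaphorase/resazurin, and resorufin fluorescence was read at 0 and 20 min.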
# * marks the source's active call; other numbers are inactive results; ? = inconclusive; . = no result shown. Unless noted, calls come from the whole dose curve; as a rule, active = well fitted curve in the direction sought with a large enough effect; inconclusive = small, poorly fitted or top-dose-only effect, or another doubt; inactive = no such curve, though single readings can be large; an effect the other way counts as inactive or inconclusive. Unless noted, % is set by controls: 0 for no effect and ±100 for the full control effect.
SMILES,IL-1B inflam inh,TDP1 cell noCPT,VP16 counter,DT40 TDP1 CPT,RORg inh,LDHA inh
Nc1c(C(=O)N/N=C/c2cccnc2)oc2nc(-c3ccco3)cc(-c3ccco3)c12,-11.4,0.461µM*,1.9%,2.91µM*,-1.5%,11.7
O=C(Nc1nccs1)c1ccc(-c2ccc(Cl)cc2Cl)o1,4.0,-28.3%,5.01µM*,23.1%,3.55µM*,9.2
Cc1[nH]c(=O)[nH]c(=O)c1CCC(=O)Nc1nc(C2CC2)cs1,.,.,.,.,.,-3.8
COc1ccc(-c2ocnc2C(=O)Nc2ccc(F)cc2)cc1,.,.,.,.,.,10.3
CC(=O)N1CCN(c2ccc(NCc3ccc(F)cc3)cc2)CC1,14.3,3.3%,10.6%,-19.6%,50.7%,10.3
Cc1ccc(NC(=S)N=Nc2c(O)[nH]c3ccccc23)cc1,0.0,7.31µM*,1.26µM*,6.51µM*,0.316µM*,-5.0
N#Cc1cccc(OCC(=O)c2ccc3c(c2)CCCC3)c1,.,.,.,.,.,-1.5
Cc1cnccc1CN(C)Cc1nc(Cc2ccccc2Cl)no1,-8.5,14.6µM*,?,18.4µM*,?,-6.5
COc1cc(CNc2ccc3[nH]c(=O)[nH]c3c2)ccc1OCc1ccc(F)cc1Cl,?,?,-5.4%,?,-3.2%,2.0
CN(CC(=O)NC(=O)NCc1ccccc1)CC(=O)Nc1ccc(Cl)c(C(F)(F)F)c1,-89.4*,20.6µM*,.,18.4µM*,.,1.3
Cc1nc(NC(=O)c2ccccc2)sc1-c1csc(Nc2ccc(Cl)cc2Cl)n1,.,.,-4.9%,.,-38.1%,.
Cc1c(C(=O)Nc2nonc2-c2ccc(F)cc2)oc2ccc(F)cc12,60.5,?,?,?,8.91µM*,-2.6
CN(CCOc1ccccc1F)Cc1nc(N)nc(N(C)C)n1,.,.,.,.,.,-3.8
Cc1nnc(NC(=O)c2ccc3ccccc3n2)s1,63.6,?,7.08µM*,?,2.82µM*,-2.3
COc1ccc(CN(C)CC(=O)Nc2cc(C)nn2-c2ccccc2C)cc1,.,.,.,.,.,-6.2
CC(=O)Nc1ccc(CNCCSCc2cccs2)cc1,.,.,.,.,.,3.5
CC(=O)Nc1ccc2c(c1)C(=Nc1ccccc1)c1ccccc1-2,1.9,-26.1%,.,?,.,-5.2
CCN1C(=O)c2ccccc2Sc2ccc(C(=O)NC(C)C)cc21,-0.2,-0.3%,-4.9%,1.4%,-20.1%,-10.2
O=C(NC1=NCCS1)c1cc(-c2cccc(Br)c2)nc2ccccc12,?,?,?,-25.8%,7.08µM*,4.4
CCc1cnc2c(c1SCC(=O)c1ccc(OC)cc1)c(=O)n(C)c(=O)n2C,.,11.6µM*,.,11.6µM*,.,1.0
COc1cc(C2CC(=O)Nc3c(C(=O)O)cn(-c4ccc(F)cc4)c32)cc(OC)c1OC (stereo unspecified),.,.,.,.,.,21.3
COc1ccc(CCNC(=O)C(=O)c2cn(CC(=O)N3CCOCC3)c3ccccc23)cc1,-8.8,-17.4%,3.9%,19.7%,22.3%,-2.7
CC(C)c1cccc(Nc2ccc(S(N)(=O)=O)cc2[N+](=O)[O-])c1,.,.,.,.,.,-1.5
N#Cc1c(NC(=O)Cn2c(=O)oc3ccccc32)oc(-c2ccccc2)c1-c1ccccc1,0.0,8.2µM*,9.9%,9.2µM*,34.0%,-7.8
NCc1ccc(-c2ccc(O)cc2)cc1,.,.,.,.,.,1.5
COc1ccc(CN(C)CC(=O)Nc2ccc(Cl)cc2F)c(OC)c1,-0.3,?,9.5%,?,9.7%,-14.6
Cc1cccc(NC(=O)COc2ccc3oc4c(c3c2)CCCC4)c1,.,18.4µM*,.,16.4µM*,.,-1.2

# Screening results (PubChem BioAssay)
